Reference: PubChem BioAssay AID1259415 (National Center for Advancing Translational Sciences (NCATS), 2018)
The campaign covered roughly 410,000 compounds. About 18,000 (4.4%) were called active. About 7% were inconclusive and are not listed. This is one part of a sample in which actives are shown more often than they occur. Unmarked numbers belong to inactive results. Rule as the data show it: active = activity change below about -60%; inconclusive = no clear call, values can overlap the other calls; inactive = above about -39%.

Assay: qHTS Assay for inhibitors of the human cytomegalovirus (HCMV)
Details: HFF cells, HCMV-luciferase reporter, 72 h; at 57.5 µM; active compounds read low
Procedure, shortened: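 Steps: HFFs plated, 16 h 37C; compounds added; HCMV-luciferase added to MOI 1 PFU/cell; 72 h 37C; OneGlo reagent, 5 min room temperature; luminescence read, normalized to controls.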
% is scaled to controls: 0 for no effect and ±100 for the full control effect.

SMILES	activity change, negative = inhibition
COc1ccc(S(=O)(=O)N2CCCCC2)cc1NC(=O)COc1ccccc1	-25.1%
CCCNC(=O)C[C@@H]1CC[C@@H]2[C@H](COC[C@H](O)CN2C(=O)c2cc(Cl)cc(Cl)c2)O1	-17.8%
COc1ccc(C(=O)NCC(c2ccco2)N2CCc3ccccc32)cc1OC (configuration not stated)	-5.62%
COc1cccc(-n2ccn(CC(=O)NCc3ccc(C)cc3)c(=O)c2=O)c1	-17.1%
Oc1ccc(-c2nc3ccc(Cl)cn3c2Nc2ccc3c(c2)OCO3)cc1	12.9%
COc1ccc(-n2ccn(CC(=O)Nc3ccc(C)c(C)c3)c(=O)c2=O)cc1OC	-20.8%
CCOC(=O)c1c(CN(C)C)n(-c2ccccc2)c2cc(Br)c(O)cc12	-35%
O=C(COc1ccc(NC(=O)c2ccccc2[N+](=O)[O-])cc1)c1ccc(F)cc1	-16.6%
Cc1ccc(NC(=O)COC(=O)C2CC2)cc1S(=O)(=O)N1CCOCC1	-3.87%
Cc1cc2c(cc1S(=O)(=O)CCC(=O)Nc1ccc(OC(F)(F)F)cc1)OCC(=O)N2	5.03%
CCCNS(=O)(=O)c1ccc(CCC(=O)N2CCCC2)cc1	-28.5%
O=C(NCc1nnc(SCC(=O)N2CCC(Cc3ccccc3)CC2)o1)c1ccco1	-25.7%
COc1ccc(S(=O)(=O)N2CCc3ccccc32)cc1C(=O)Nc1cc(S(C)(=O)=O)ccc1Cl	-62.7% (active)
COc1ccc(N2CCC(CNC(=S)Nc3c(C)cccc3C)C2)cc1 (configuration not stated)	0%
CCC1Oc2ccc(Cl)cc2N(CC(=O)O)C1=O (configuration not stated)	-13.4%
CC(CCc1ccccc1)NCC(O)c1cccc([N+](=O)[O-])c1 (configuration not stated)	-22%
O=C(Nc1nc2ccc(F)cc2s1)c1nc(SCc2ccccc2F)ncc1Cl	7.44%
Cc1ccc(C)c(Cn2c(C(=O)O)c(CNCc3cccs3)c3ccccc32)c1	-8.87%
CCOC(=O)Nc1ccc2c(c1)N(C(=O)CCN1CCN(CCO)CC1)c1ccccc1CC2	-20.5%
Cc1ccc2cccc([N+](=O)[O-])c2n1	19.3%
Cc1nn2c(=O)cc(COC(=O)CNC(=O)c3ccc(F)cc3)nc2s1	-0.933%
COc1cc(OC)cc(C2=Cc3ccccc3C(CC(=O)c3ccco3)N2c2ccc(-c3cnc(OC)nc3)cc2)c1 (configuration not stated)	18.6%
CCCNC(=O)C(CC)n1nc(CC)n2c(cc3oc(C)cc32)c1=O (configuration not stated)	-16.8%

SMILES	activity change, negative = inhibition
O=C(NC(=O)N1CCSCC1)c1c(Cl)cccc1Cl	7.68%
O=C(CCCN1C(=O)/C(=C\c2ccccc2)SC1=S)Nc1ccccc1O	-94.8% (active)
O=C(Oc1ccc(-c2nnco2)cc1)c1ccc(F)c(S(=O)(=O)N2CCOCC2)c1	34.8%
CSc1nc(=O)c2c(n1C)NC(=O)CC2c1ccccc1OC(C)C (configuration not stated)	-11%
CN(c1ccccc1)S(=O)(=O)c1cc(C(=O)N2CCN(c3ncccn3)CC2)ccc1Cl	-61.7% (active)
O=C1CC(c2ccccc2)=NN1c1ccc([N+](=O)[O-])cc1	-78% (active)
CCN1CCN(c2cc3nc(C)n(Cc4ccccc4)c(=O)c3cc2NC(=O)c2ccccc2F)CC1	-85.2% (active)
COc1cccc(-c2nc(S(=O)(=O)c3ccc(C)cc3)c(NCc3ccccc3)o2)c1	2.24%
Cc1ccc(Cl)cc1NC(=O)/C(C#N)=C\c1cn(Cc2ccc(F)cc2)c2ccccc12	-6.14%
CCOC(=O)c1oc2c(CN3CCN(C)CC3)c(O)ccc2c(=O)c1-c1ccc(Br)cc1	-37.4%
CC1C(=O)N(Cc2ccccc2)c2ccccc2N1C(=O)c1ccccc1 (configuration not stated)	-73.6% (active)
N#C/C(=C\c1cccc(F)c1)c1nc(-c2cc3c(ccc4ccccc43)oc2=O)cs1	1.4%
O=c1cc(CSc2ccccn2)nc(N2CCN(c3ccccc3)CC2)[nH]1	15.5%
O=C(CSc1nccn1Cc1ccc(Cl)cc1)NCc1ccccc1	-18.2%
O=C1/C(=C/c2cccs2)SC(=S)N1C1CCS(=O)(=O)C1 (configuration not stated)	-80.8% (active)
NS(=O)(=O)c1ccc(CCNc2nc(C(F)(F)F)nc3ccccc23)cc1	-68.6% (active)
O=C(c1ccc(N2CCOCC2)c([N+](=O)[O-])c1)N1CCN(S(=O)(=O)c2cccs2)CC1	5.8%
COc1ccc(CCC(=O)NCCc2csc(-c3ccc(Cl)cc3)n2)cc1	7.81%
Cc1ccc(C(CNC(=O)Nc2ccccc2)N2CCN(C)CC2)cc1 (configuration not stated)	-29.6%
O=C1C(C=NCC2CCCO2)=C(O)c2ccccc21 (configuration not stated)	69.7%
CCN(CC)S(=O)(=O)c1ccc(C)c(NC(=O)COc2ccc(Br)cc2Cl)c1	24.1%
CC(NCC(=O)Nc1ccccc1C(=O)NC1CC1)c1ccccc1Cl (configuration not stated)	-103% (active)
Cc1ccc(S(=O)(=O)n2nc(-c3ccc(Cl)cc3)nc2NCc2ccccc2)cc1	8.1%

SMILES	activity change, negative = inhibition
COc1ccc(C)cc1-n1nnnc1SCC(=O)c1cc(C)n(Cc2ccco2)c1C	39.6%
CCOc1ccc(NC(=O)C(CC(C)C)N2Cc3ccccc3C2=O)cc1 (configuration not stated)	9.79%
Cc1cc2nn(-c3ccc(Cl)cc3)nc2cc1NC(=O)C(C)C	-64.3% (active)
CCc1cc2c(cc3c(=O)n(CC(=O)N4CCN(c5cc(Cl)ccc5C)CC4)nc(CC)n32)s1	12.7%
CC1CCCC(C)N1C(=O)CN1CCN(c2nc(-c3ccc(F)cc3)cs2)CC1 (configuration not stated)	-63.2% (active)
COc1ccccc1-c1noc(CSc2nc(C)cc(=O)[nH]2)n1	-61.9% (active)
COc1ccc(Nc2cc(C(=O)NCCCN(C)c3ccccc3)c3ccccc3n2)c(OC)c1	-2.95%
O=C(NCCc1ccc(C(F)(F)F)cc1)c1ccc2c(c1)OCO2	-38.1%
O=C(NC1CC(=O)N(c2ccccc2)C1)c1ccco1 (configuration not stated)	43.8%
CC(=O)N1CCc2cc(Br)cc(S(=O)(=O)CCC(=O)NCCc3ccc(Cl)cc3)c21	-23.8%
Cc1nn(CC(=O)O)c(=O)c2cc3cc(F)ccc3n12	31%
Cc1c(CC(=O)NCC(=O)NCC(=O)O)c(=O)oc2cc3oc4c(c3cc12)CCCC4	-60.9% (active)
CCOc1ccc(-c2n[nH]c3c2C(c2ccccc2OC)N(c2ccc(Br)cc2)C3=O)cc1 (configuration not stated)	21.3%
O=S(=O)(Nc1ncnc2sccc12)c1cccc(F)c1	30.2%
Cc1ccc(-c2onc(C)c2C)cc1S(=O)(=O)Nc1ccccn1	52.8%
Cc1cccc(Cc2c(C)nc3nc(SCc4ccccc4Cl)nn3c2C)c1	4.98%
Cc1onc(-c2c(Cl)cccc2Cl)c1C(=O)c1c[nH]c(C(=O)NC2CC2)c1	16.8%
NC1=CC(=O)C(=O)c2cccnc21	-78.2% (active)
COC(=O)CC(CC(=O)OC)n1cccc1	19.2%
COc1ccnc(Oc2ccccc2)c1-c1ncn[nH]1	-36.6%
Cc1nc2ccc(S(=O)(=O)NC(C(=O)NCc3ccccc3Cl)C(C)C)cc2s1 (configuration not stated)	-12.9%
Cc1cccc(-n2c(SCC(N)=O)nc3c(c2=O)C2(CCCCC2)Cc2ccccc2-3)c1	-70.4% (active)
O=C(Nc1nnc(S(=O)(=O)N2CCCc3ccccc32)s1)c1cccc(F)c1	-22.4%

SMILES	activity change, negative = inhibition
CCC(=O)N1CCc2cc(S(=O)(=O)NC(Cc3ccccc3)C(=O)NCc3ccc(C)cc3)ccc21 (configuration not stated)	5.04%
COC(=O)[C@H](CCSC)NC(=O)Nc1ccc(OC)cc1	10.5%
CCOC(=O)C1=C(c2ccccc2)Nc2ncnn2C1c1ccc(Cl)cc1 (configuration not stated)	-113% (active)
C=CCNC(=O)c1cc2nc(C3CC3)cc(C(F)F)n2n1	37.6%
O=C(CN1CCN(c2ccccc2O)CC1)NC(=O)NCc1ccccc1	-4.33%
CCn1cc(CN2CCC(C(=O)Nc3cccc(-c4cccc(Cl)c4)c3)CC2)cn1	-97.6% (active)
C=CCSc1nnc(Cn2c(=O)sc3ccccc32)n1C	-2.22%
Cn1c(=O)n(C)c2cc(S(=O)(=O)Nc3ccc(F)cc3)ccc21	41.5%
CCOc1ccccc1Nc1nnc(SCC(=O)Nc2cc(C)on2)s1	45.8%
CN(C(=O)c1c(Cl)cnn1C)C12CC3CC(CC(C3)C1)C2	-18.8%
COc1ccc(CNC(=O)c2cc3c(=O)[nH]c4ccccc4c3s2)cc1	-6.89%
NC(=O)C1CCN(C(=O)CC2C(=O)NCCN2Cc2cccc(Oc3ccccc3)c2)CC1 (configuration not stated)	-38.9%
C#CC(C)(CC)NC(=O)Cn1nnc(-c2ccc(OCc3c(F)cccc3Cl)cc2)n1 (configuration not stated)	-28.3%
COc1ccccc1N1CCN(c2ncnc3onc(-c4cccc(Cl)c4)c23)CC1	10.1%
COc1ccc(NC(=O)/C(N=Nc2cccc(S(=O)(=O)Nc3ccc(SC(F)F)cc3)c2)=C(\C)O)cc1	-70.6% (active)
O=C1c2cccc3c([N+](=O)[O-])ccc(c23)C(=O)N1CC1CCCO1 (configuration not stated)	-82.1% (active)
CCOc1ccccc1N1CN(Cc2ccccc2)CNC1=S	-2.1%
COc1cccc(NC(=O)C2CCN(c3cc(C)nc4c(-c5ccc(Cl)cc5)c(C)nn34)CC2)c1	-5.4%
CCOC(=O)c1c(C)oc2nc(C)nc(Nc3ccc(CC)cc3)c12	8.66%
CCOC(=O)c1scc(-c2ccccc2)c1S(=O)(=O)Nc1ccccc1F	-9.83%
O=C(NCCc1ccccn1)c1cc(C(=O)C2CCCCC2)c[nH]1	24.3%
COc1ccc(-c2cc(C(F)(F)F)nc(S(C)(=O)=O)n2)cc1OC	-98.2% (active)
Cc1ccc(S(=O)(=O)N(CC(=O)NCc2ccco2)c2ccccc2C)cc1	-14.7%
